Shown are actives, neighbours in structure and some others; about 2.4% of the full set was active somewhere.
GLP1R ag: qHTS of GLP-1 Receptor Agonists | Glucagon-like peptide 1 receptor (Homo sapiens), P43220 | Potency, µM (series often up to 45.6 µM), hits mostly activators | HEK293 GLP-1R CRE-luciferase, luminescence, 4-6 h; cells express a hypersensitive GLP-1R form | 0.007% of 380,000 active
Target sequence (P43220 whole entry, looked up): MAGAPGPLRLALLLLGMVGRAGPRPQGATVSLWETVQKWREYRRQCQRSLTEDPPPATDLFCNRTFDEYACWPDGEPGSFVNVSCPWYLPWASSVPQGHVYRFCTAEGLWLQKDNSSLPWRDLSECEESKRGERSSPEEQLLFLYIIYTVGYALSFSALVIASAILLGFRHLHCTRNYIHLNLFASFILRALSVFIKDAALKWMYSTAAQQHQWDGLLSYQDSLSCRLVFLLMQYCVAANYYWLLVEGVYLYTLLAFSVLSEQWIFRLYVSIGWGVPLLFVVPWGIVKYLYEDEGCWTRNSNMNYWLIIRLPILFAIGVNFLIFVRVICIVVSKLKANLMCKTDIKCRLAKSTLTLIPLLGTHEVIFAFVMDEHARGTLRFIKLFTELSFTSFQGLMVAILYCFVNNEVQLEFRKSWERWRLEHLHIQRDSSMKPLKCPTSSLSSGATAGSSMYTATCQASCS
HEK293 tox: qHTS of GLP-1 Receptor Inverse Agonists: Cytotox Screen | Potency, µM (titrated, usually from 38.3 µM), hits mostly inhibitors | HEK293 cAMP-luciferase reporter cells, luminescence, 24 h | AID 624418, 2012 | 0.13% of 410,000 active;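 also: loss of luciferase light is scored as toxicity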
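1536-well qHTS counterscreen of the MLSMR; 200 cells/uL, 12 h pre-incubation, 23 nL cpd, 24 h at 37 deg C 5% CO2, luciferase detection reagent, 12 min RT, luminescence. Inhibition = undesired.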
TRHR agonist: qHTS for Small Molecule Agonists and Allosteric Enhancers of Human TRH Receptor: Primary Screen for Agonists; activation, % at 2 µM; TRHR cells, calcium flux fluo-8, FDSS agonist mode; 0.18% of 360,000 active; in the data active = activation above about 30%
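Agonist-mode FDSS calcium read (Ex 480/Em 530, 1 s cycles) in 1536-well TRHR cells with fluo-8 dye, after 10-cycle baseline and 23 nL compound addition; TRH at EC20 (10 nM final) added afterwards for the enhancer phase.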
PTHR1 agonist: qHTS for PTHR1 Agonists: Primary Screen. HEK293 GP2 PTHR1 cells, GloSensor cAMP luminescence, 1 h. Potency, µM (series often up to 115 µM), most hits filed as activators. 0.075% of 410,000 active. AID 743266, 2014; also: nearly all actives have a fitted effect of over 55% in size
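HEK-293-derived GP2 cells expressing PTHR1 and a GloSensor cAMP reporter, 3,000/well, plated overnight, given luciferin plus IBMX (each 0.5 mM as added) for 1 h at 37 °C, then compound for 1 h at 37 °C. Luminescence was read after 15 min at room temperature.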
TRHR enhancer: qHTS for Small Molecule Agonists and Allosteric Enhancers of Human TRH Receptor: Primary Screen for Enhancers; enhancement, % at 2 µM; TRHR cells, fluo-8 calcium fluorescence, EC20 TRH enhancement; 0.66% of 360,000 active; Thyrotropin-releasing hormone receptor (Homo sapiens), P34981; in the data active = enhancement above about 30%
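Enhancer read-out: after compound pinning and an initial kinetic agonist-mode read, an EC20 of TRH (10 nM final) was injected and fluo-8 calcium signal (Ex 480/Em 530) followed at 1 s/cycle for 100 cycles in TRHR-expressing cells.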
GLP1R inv ag: qHTS of GLP-1 Receptor Inverse Agonists (Inhibition Mode) | AID 624417, 2012 | 1.6% of 410,000 active | Potency, µM (titrated, usually from 38.3 µM), most hits filed as inhibitors | HEK293 GLP-1R CRE-luciferase, luminescence, 24 h; GLP-1R form is constitutively active; also: nearly all actives have a fitted effect of over 55% in size
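Cells are plated, allowed 12 hours at 37 deg C, then treated with compounds for 24 hr before luciferase detection reagent is added and luminescence is read after 12 min at room temperature. The HEK293 line carries constitutively active GLP-1R with a cAMP-responsive reporter.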
Each line names hits and unclear results; the compound was inactive in the other large screens; ! = a repeat was not active. Unless noted, calls follow the shape of the dose curve; as a rule, active = well fitted curve in the direction sought with a large enough effect; inconclusive = small, poorly fitted or top-dose-only effect, or another doubt; inactive = no such curve, though single readings can be large; an effect the other way counts as inactive or inconclusive.

CC(=O)c1ccc(Oc2ncnc3c2oc2ccccc23)cc1	none (no result: GLP1R ag)
O=c1c2ccccc2sc2ccc(NCCCN3CCOCC3)cc12	GLP1R inv ag inconclusive (no result: TRHR agonist, TRHR enhancer)
Cc1ccc(C(CNS(=O)(=O)c2ccccc2)N2CCN(C)CC2)cc1 (stereo not given)	none
CCCCCc1ccc(OCCC[n+]2ccccc2)c(CCCCC)c1	HEK293 tox inconclusive, GLP1R inv ag 7.94µM
Cc1ccc(OCc2nnc(SCC(=O)C(C)(C)C)n2Cc2ccco2)cc1	GLP1R inv ag 2µM
Cc1nn(CC(=O)NC2CC2)c(=O)c2cc3cc(F)ccc3n12	TRHR enhancer 34 (no result: GLP1R ag)
CC(C)c1ccc(Nc2nc(NCc3ccco3)nc(N3CCOCC3)n2)cc1	GLP1R inv ag 2.24µM
COC(=O)C1=CN(c2ccc(OC)cc2)C=C(C(=O)OC)C1c1cccc(F)c1	GLP1R inv ag inconclusive
CCN(CC)c1ccc2cc(-c3nnc(-c4cccc(Cl)c4)o3)c(=O)oc2c1	TRHR agonist 171 (no result: GLP1R ag)
C=CCOC(=O)C(C#N)c1nc2ccccc2nc1N1CCN(c2ccccc2OCC)CC1 (stereo not given)	GLP1R inv ag inconclusive
CCN(CC)CCCN(Cc1cc2cc(OC)ccc2[nH]c1=O)C(=O)Nc1ccccc1	GLP1R inv ag inconclusive
O=C(NC(=O)N1CCCc2ccccc21)c1ccccc1	none
CN(C)S(=O)(=O)c1ccc(NC(=O)N2CCN(c3cccc(C(F)(F)F)c3)CC2)cc1	GLP1R inv ag 3.5µM
CCOc1cccc(C2c3[nH]c4ccccc4c3CCN2C(=O)c2ccccc2F)c1 (stereo not given)	GLP1R inv ag 5.62µM (no result: GLP1R ag)
S=C(NNc1ccc2ccccc2c1)NC1CCCCC1	HEK293 tox inconclusive, GLP1R inv ag 10µM
CCOc1ccccc1NC(=O)c1c(NCc2cccs2)sc2c1CCCCC2	GLP1R inv ag 13µM (no result: GLP1R ag)
CCc1cccc(C)c1NC(=O)Cn1nc(C)c2nn(-c3ccc(Cl)cc3)c(C)c2c1=O	none (no result: GLP1R ag)
CCC1CCCCN1C(=O)Cn1c(=O)cc(C(F)(F)F)c2c(C)nn(C)c21 (stereo not given)	GLP1R inv ag 10µM (no result: GLP1R ag)
O=C(Cn1cc(/C=C\[N+](=O)[O-])c2ccccc21)Nc1ccccc1	HEK293 tox inconclusive, GLP1R inv ag 7.08µM
O=C1CN(C(=O)CC2c3ccccc3-c3ccccc32)CC(=O)N1	none
O=C(NC12CC3CC(CC(C3)C1)C2)N1CCN(c2nc(-c3ccccc3)cs2)CC1	GLP1R inv ag 3.16µM
NC(=S)N/N=C1\CC(c2ccc3c(c2)OCCO3)Oc2ccc(F)cc21 (stereo not given)	HEK293 tox inconclusive, GLP1R inv ag 3.5µM
CCNc1ccc2noc3c2c1C(=O)c1ccccc1-3	HEK293 tox inconclusive, TRHR agonist 121.6, TRHR enhancer 30.6
CCNC(=O)C1CCN(Cc2cc3ccccc3n2Cc2ccc(C)cc2)CC1	none (no result: GLP1R ag)
COc1ccc(-c2cc3nc(C)c(CCC(=O)Nc4cccc(C(F)(F)F)c4)c(C)n3n2)c(OC)c1	TRHR enhancer 32.0
CN(CCC#N)c1ccc(C=C(C#N)c2ccc(Br)cc2)cc1	HEK293 tox inconclusive, GLP1R inv ag 10µM (no result: TRHR agonist, TRHR enhancer)
CCC(=O)Nc1nc(CC(=O)Nc2ccccc2OC)cs1	none
Cc1ccc(/C=N\Nc2nc3ccc(Cl)cc3[nH]2)o1	GLP1R inv ag 5µM
COC(=O)c1nn(-c2cccc(C(F)(F)F)c2)c(=O)cc1Sc1ccccn1	TRHR enhancer 38.7
COc1ccc(C(=O)COC(=O)c2cccnc2SC)cc1	none
Cc1cccc(N2CN=C3SCC(=O)N3C2)c1	none
NC(=O)C1=C[C@@H](c2coc3ccccc3c2=O)C[C@@H](OCc2ccc(CO)cc2)O1	none
CCCC[C@@H]1CNCCN1CCc1cc(C(F)(F)F)cc(C(F)(F)F)c1	HEK293 tox inconclusive, GLP1R inv ag 11.2µM
COc1cc(Cl)c(C)cc1NC(=O)COc1ccccc1[N+](=O)[O-]	TRHR enhancer 32, GLP1R inv ag inconclusive
CCc1nc2ccccc2n2c(-c3ccc(C)cc3)c3c(=O)n(C)c(=O)n(C)c3c12	none (no result: GLP1R ag)
Cc1ccccc1OCCSc1nc2ccc(NC(=O)c3ccccc3)cc2s1	GLP1R inv ag 2.82µM (no result: GLP1R ag)
COc1ccccc1CN(C)CC(=O)Nc1cccc(S(=O)(=O)N2CCCC2)c1	GLP1R inv ag inconclusive (no result: TRHR agonist, TRHR enhancer)
CCC(NS(=O)(=O)c1ccc(C)cc1)C(=O)N1CCC2(O)CCCCC2C1 (stereo not given)	none
COCCNC(=O)C1CCN(Cc2cc3ccccc3n2Cc2ccc(C)cc2)CC1	GLP1R inv ag 10µM (no result: GLP1R ag)
CC1(C)CCC[C@]2(C)C(CS(=O)c3ccccc3)=C(C=O)CC[C@@H]12 (stereo not given in full)	GLP1R inv ag 2.8µM (no result: TRHR agonist, TRHR enhancer)
CCOc1ccccc1C(=O)Nc1c(C(=O)Nc2ccc(F)cc2)oc2ccccc12	TRHR enhancer 43.2, GLP1R inv ag inconclusive
O=C(N[C@H]1CCC(=O)N([C@H](CSc2ccc(Br)cc2)Cc2ccccc2)CC1)OCc1ccccc1	GLP1R inv ag 4µM (no result: TRHR agonist, TRHR enhancer)
Cc1[nH]ncc1Nc1c(C(C)C)cccc1C(C)C	GLP1R inv ag inconclusive (no result: TRHR agonist, TRHR enhancer)
CCC(NC(=O)CNC(=O)c1ccc2c(c1)OCO2)c1ccc(Br)cc1 (stereo not given)	GLP1R inv ag 12.6µM
CSc1nc2ncc(C#N)cn2n1	none
CC(c1cccs1)N(C)Cc1nc(CCc2ccccc2)no1 (stereo not given)	GLP1R inv ag 10µM
CCC(C)c1ccc(NC(=O)N2CCOCC2)cc1 (stereo not given)	none
COC(=O)c1cn(CC(=O)N2C(C)CCCC2C)c2ccccc12 (stereo not given)	GLP1R inv ag inconclusive
Cc1cccc(C2c3[nH]c4ccccc4c3CCN2C(=O)Cc2nc(-c3ccccc3)n[nH]2)n1 (stereo not given)	GLP1R inv ag 11.2µM
CCc1ccc(-c2n[nH]nc2C2=CC(=O)C[C@H](c3ccc(F)cc3)C2)cc1	GLP1R inv ag 8.91µM (no result: TRHR agonist, TRHR enhancer)
CCCC(c1nnnn1Cc1ccco1)N1CCN(c2ccccc2)CC1 (stereo not given)	none

Source: PubChem BioAssay (National Center for Advancing Translational Sciences (NCATS))
